mHTT CaM bind = mHTT-calmodulin interaction abrogation. inhibition, % at 15 µM. AlphaScreen His-mHTT/GST-CaM binding, luminescence. 3.6% of 190,000 active. P42858. AID 1671202
Pf apPOL inh = Pf-apPOL DNA polymerase inhibition; Recombinant Pf-apPOL, molecular beacon fluorescence, 1.5 h; inhibition, % at 10 µM; 0.25% of 210,000 active; AID 1794808
Large screens that a line does not name were inactive; ! = not confirmed by another sample. Only some compounds are listed: those with a hit (about 3.5% of all), similar ones and a draw of the others. Cut-off read from the data, not from the text of the source: active = inhibition above about 50%; inactive = the rest.

CC(=O)OC1COC(Oc2ccc(C(C)(C)C)cc2)C(OC(C)=O)C1OC(C)=O (stereo unspecified)	none
C=CCN1C(=O)S/C(=C\c2ccc(N3CCCC3)o2)C1=O	none
O=C(c1ccc2c(c1)OCO2)N1CCc2c(nc3cc(-c4ccccc4)[nH]n3c2=O)C1	none
COc1ccc(-c2coc3c4c(ccc3c2=O)OCN(c2cc(Cl)c(OC)cc2OC)C4)cc1	mHTT CaM bind 60
Cn1cnnc1Sc1nc2c(c(=O)n(C)c(=O)n2C)n1Cc1c(Cl)cccc1Cl	none
CC(=O)Oc1ccc(N2C(=O)C3CCCCC3C2=O)cc1 (stereo unspecified)	none
CCOc1ccccc1/C=C1\C(=O)Nc2ccc(Cl)cc21	mHTT CaM bind 64
CCC(=O)N1N=C(c2ccc(C)cc2)CC1c1cc2cc(OC)ccc2nc1Cl (stereo unspecified)	none
O=C(C1CCN(c2ccncc2)CC1)N1CCN(c2ccc(F)cc2)CC1	none
Cc1cc(NS(=O)(=O)c2cc(C(=O)O)ccc2F)n[nH]1	mHTT CaM bind 78
Nc1ccc2nc(/C=C/c3nc4ccc(N)cc4[nH]3)[nH]c2c1	mHTT CaM bind 53, Pf apPOL inh 80
COc1cc(/C=C2/SC(=Nc3ccccc3Cl)NC2=O)cc(OC)c1	none
CCN(CC)C(=O)Sc1cccc2cccnc12	none
Cc1cc2ncn(CC(O)COc3ccccc3Cl)c2cc1C (stereo unspecified)	none
COc1ccc(-c2cc(C(=O)N3CCC(Cc4ccccc4)CC3)no2)cc1	none
CC1=C(C#N)c2nc(N)c(C#N)c(C)c2/C1=C/c1ccc(-c2cccc([N+](=O)[O-])c2)o1	none
Cc1cc(C)cc(N2C(=O)C3N=NN(c4cccc(F)c4)C3C2=O)c1 (stereo unspecified)	none
Cc1ccc(C)c(CNC(=O)C2CCc3nc(N4CCOCC4)ncc3C2)c1 (stereo unspecified)	none
COCC1CCN(C(=O)c2cccnc2N2CCNC(c3ccccc3)C2)CC1 (stereo unspecified)	none
Cc1ccc(C(O)(c2ccccc2)c2ccccc2)c2ccccc12	none (no result: mHTT CaM bind)
Cc1cccc(C(=O)N2CCC(=O)N([C@H](COCc3cccc(C(F)(F)F)c3)Cc3ccccc3)CC2)c1	mHTT CaM bind 99
O=C(Nc1ccc2c(c1)OCCO2)C1CC(=O)N(CCc2c[nH]c3ccc(F)cc23)C1 (stereo unspecified)	none
O=[N+]([O-])c1ccc(CSc2cccc3cccnc23)cc1	mHTT CaM bind 63!
Cc1ccc(S(=O)(=O)N2CCc3ccccc32)cc1[N+](=O)[O-]	none
Cc1cccc(NC(=O)c2cc(S(=O)(=O)NCc3ccccc3Cl)ccc2F)c1C	none
COc1ccc(OCC(=O)N2CCC(c3nc4ccncc4n3C)C2)cc1 (stereo unspecified)	none
Cc1ccc(NC(=O)C2CCN(c3cc(=O)n(C)c(=O)n3C)CC2)cc1	none
CN(CCCNC(=O)C1CCCN(c2ccc(N3CCOCC3)nn2)C1)c1ccccc1 (stereo unspecified)	mHTT CaM bind 55
COc1cc(C2=NOC(C(=O)Nc3ccc4c(c3)OCO4)C2)cc(OC)c1OC (stereo unspecified)	mHTT CaM bind 60
CCc1nnc(NC(=O)c2cc(OC)c(OC)c(OC)c2Br)s1	Pf apPOL inh 79.5
N#CCSC1=Nc2ccccc2C2=NC(CCC(=O)NC3CCCCC3)C(=O)N12 (stereo unspecified)	none
COc1ccc(N2C[C@H](Cc3ccccc3)[C@@H](CC(=O)Nc3ccccc3)C2=O)cc1	mHTT CaM bind 74
COc1ccc(-c2cc3n(n2)CCCN(Cc2ccccc2C)C3)cc1OC	mHTT CaM bind 73
Cc1ccc(NC(=O)c2cccc(S(=O)(=O)Nc3cccc(C(=O)O)c3)c2)cc1	none
COc1cc(CN2CCCCCCC2)cc(OC)c1O	mHTT CaM bind 72
CN(C)c1cccc(OCc2noc(-c3ccccc3Cl)n2)c1	mHTT CaM bind 67.5
Cc1nc(-c2cnccn2)nc2c1CCC(=O)N2Cc1ccccc1	none
Cc1cccc(C(=O)N2N=C(c3cccc(Br)c3)CC2(O)C(F)(F)F)c1 (stereo unspecified)	none
CCCCC1=NN(C(=O)COc2ccc(Cl)c(C)c2)C(O)(C(F)(F)F)C1 (stereo unspecified)	mHTT CaM bind 100.0
Cc1ccccc1Cn1cc(NC(=O)CCCn2nc(C)c([N+](=O)[O-])c2C)cn1	none
CCn1cnc2cc(NCc3ccc(Cl)cc3)ccc21	none
CC1CCc2nc(NC(=O)c3cc(=O)c4ccccc4o3)sc2C1 (stereo unspecified)	none
O=C(Nc1ccccn1)c1cc(Br)ccc1Cl	none
CCCc1noc(-c2cccnc2N2CCCN(C(=O)c3ccc(C)cc3)CC2)n1	none
CN(C(=O)c1ccc(I)cc1)c1ccccc1	none
O=c1oc2c(-c3ccc([N+](=O)[O-])cc3)cc(O)cc2s1	none
N#CC1=C(N)SC(N)=C(C#N)C1c1cccs1	mHTT CaM bind 63!
CCc1ccc(CNC(=O)c2ccc3c(c2)N(C)C2CCCCN2C3=O)cc1 (stereo unspecified)	none
Cn1c(N2CCCC(C(=O)N3CCN(c4ccccc4F)CC3)C2)cc(=O)n(C)c1=O (stereo unspecified)	none
Cc1ccc2nc(-c3ccc(N=Cc4ccc5c(c4)OCO5)cc3O)oc2c1	mHTT CaM bind 60
COc1ccc(C(=O)NCC(C)(O)CSC)cc1OC (stereo unspecified)	none
CCN(Cc1ccccc1)S(=O)(=O)c1cc(C(=O)Nc2ccc(F)c(F)c2)ccc1F	Pf apPOL inh 53
c1ccc2c(CCc3ccncc3)c[nH]c2c1	none
Cc1noc(C2(NC(=O)c3ccc(C)s3)CCCCC2)n1	none
COc1ccc2c(=O)c3c(oc2c1)C(=O)N(CCCN(C)C)C3c1ccc(C(C)C)cc1 (stereo unspecified)	none
O=C1Nc2ccccc2C1=Nc1ccc(C(=O)O)cc1	none
Cc1nc2ccccc2n1CC(O)COc1ccc(C(=O)c2ccccc2)cc1 (stereo unspecified)	none
CC1Oc2ccccc2C=C1C=CC(=O)O (stereo unspecified)	none
Cc1cc(F)ccc1OCc1noc(-c2cccc(F)c2)n1	none
COc1ccc(NC(=O)Cn2ccc3c(=O)[nH]ccc32)cc1	Pf apPOL inh 53
COc1ccc(NC(=O)CSc2ncccn2)cc1	none
CCCCN(C)C(=O)c1ccc2c(c1)NC(=O)C(N1CCOCC1)S2 (stereo unspecified)	none
CN1CCN(C(CNC(=O)NCc2ccccc2)c2ccc3c(c2)CCCN3C)CC1 (stereo unspecified)	none
Cc1cc(I)ccc1NC(=O)c1cccs1	none
COc1cccc(C2=NC3(CCN(C)CC3)NC(c3cc(Cl)ccc3O)C2)c1 (stereo unspecified)	mHTT CaM bind 52
COc1cc(C2C3=C(CC(C)(C)CC3=O)NC3=C2C(=O)c2ccccc23)cc(OC)c1OC (stereo unspecified)	mHTT CaM bind 61
Cc1ccccc1C(=O)NC(N1CCCCCC1)C(Cl)(Cl)Cl (stereo unspecified)	none
O=C1CSC(c2cn(-c3ccccc3)nc2-c2ccccc2)N1Cc1cccnc1 (stereo unspecified)	none
Cc1cccc(C)c1N=Cc1[nH]c2ccc(Br)c(Cl)c2c1O	none
Cn1cnnc1Sc1ccc([N+](=O)[O-])c2ncccc12	none

From PubChem
